The panel holds about 79,000 compounds, 15% with a hit somewhere; the sample as a whole holds those more often. Calls of active or inactive are those of the source. Cut-off read from the data, not from the text of the source: active = growth inhibition above about 70%; inactive = the rest.
Experiments:
[1] = NCI Yeast Anticancer Drug Screen. Data for the rad52 strain (AID 147);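 note: 0% = growth of vehicle-treated control cultures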; conditions: S. cerevisiae rad52 mutant growth inhibition, hits give high values
In short: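 Compounds are applied to a genetically defined yeast strain lacking normal DNA damage repair, and inhibition of growth is expressed relative to cultures given vehicle only.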

[2] = NCI Yeast Anticancer Drug Screen. Data for the wt1 strain (AID 149);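 note: 0% = growth of vehicle-treated wt1 cultures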; conditions: S. cerevisiae wt1 strain (SPY 50644) growth inhibition, hits give high values
In short: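 wt1 strain grown with compound or vehicle; inhibition taken from the growth difference.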

[3] = NCI Yeast Anticancer Drug Screen. Data for the rad50EPP+ strain (AID 151);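 note: 0% = growth of vehicle-treated control cultures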; conditions: S. cerevisiae rad50 mutant strain, hits give high values
In short: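 Compounds were applied to the rad50EPP+ yeast strain, which bears a defined DNA repair alteration, and growth inhibition was determined relative to vehicle-treated cultures.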

[4] = NCI Yeast Anticancer Drug Screen. Data for the mgt1 strain (AID 153); conditions: S. cerevisiae mgt1 mutant growth inhibition, hits give high values
In short: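 Strain: mgt1 yeast, one of a set carrying defined DNA damage repair or cell cycle control alterations. Compound-treated growth compared with vehicle.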

[5] = NCI Yeast Anticancer Drug Screen. Data for the rad50 strain (AID 155);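 note: 0% = growth of vehicle-only cultures of the same strain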; conditions: S. cerevisiae rad50 strain growth inhibition, hits give high values
In short: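 DNA repair mutant yeast, compound exposure, growth read-out; inhibition is taken relative to vehicle.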

[6] = NCI Yeast Anticancer Drug Screen. Data for the mec2-1 strain (AID 157); conditions: S. cerevisiae mec2-1 strain, hits give high values
In short: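 Strain: mec2-1 (DNA repair/cell cycle alteration). Compound exposure, then growth measured; inhibition expressed relative to vehicle.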

[7] = NCI Yeast Anticancer Drug Screen. Data for the rad14 strain (AID 159);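 note: 0% = growth of vehicle-treated control cultures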; conditions: S. cerevisiae rad14 strain growth inhibition, hits give high values
In short: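 DNA repair-defective yeast, compound-exposed; % growth inhibition derived by comparison with vehicle-treated controls.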

[8] = NCI Yeast Anticancer Drug Screen. Data for the sgs1 mgt1 strain (AID 161);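 note: 0% = growth of cultures given vehicle only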; conditions: S. cerevisiae sgs1 mgt1 strain, hits give high values
In short: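 Inhibition of yeast growth, normalised to vehicle-treated controls, is reported for a strain bearing genetic alterations in DNA damage repair.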

[9] = NCI Yeast Anticancer Drug Screen. Data for the CLN2oe strain (AID 163);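 note: 0% = growth of vehicle-only control cultures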; conditions: S. cerevisiae CLN2oe strain, hits give high values
In short: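 Growth of a genetically modified yeast strain is measured after compound exposure and compared with cultures given vehicle alone.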

[10] = NCI Yeast Anticancer Drug Screen. Data for the cln2 rad14 strain (AID 165);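 note: 0% = growth equal to vehicle treated cultures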; conditions: S. cerevisiae cln2 rad14 strain, hits give high values
In short: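 Compounds are applied to the cln2 rad14 yeast strain, and growth is then compared with that of vehicle-treated cultures to give inhibition.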

[11] = NCI Yeast Anticancer Drug Screen. Data for the bub3 strain (AID 167); conditions: S. cerevisiae bub3 mutant strain, hits give high values
In short: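 In this screen, a yeast mutant lacking normal mitotic checkpoint function is challenged with compound. Relative growth versus vehicle gives the inhibition value.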

[12] = NCI Yeast Anticancer Drug Screen. Data for the mlh1 strain (AID 171);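 note: 0% = growth of vehicle-treated control cultures of the same strain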; conditions: S. cerevisiae mlh1 strain growth inhibition, hits give high values
In short: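 Growth of the mutant yeast strain after compound exposure, expressed as inhibition relative to vehicle-only controls.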

[13] = NCI Yeast Anticancer Drug Screen. Data for the sgs1 strain (AID 173);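 note: 0% = growth of vehicle-only control cultures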; conditions: S. cerevisiae sgs1 mutant, hits give high values
In short: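 Growth of a yeast strain bearing a defined genetic alteration is measured after compound treatment. Inhibition is expressed relative to vehicle-only controls.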

[14] = NCI Yeast Anticancer Drug Screen. Data for the mlh1 rad18 strain (AID 175); conditions: S. cerevisiae mlh1 rad18 strain growth inhibition, hits give high values
In short: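 Read-out is yeast growth inhibition, calculated against vehicle-only controls. The compound was applied to a strain engineered with DNA damage repair alterations.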

[15] = NCI Yeast Anticancer Drug Screen. Data for the rad18 strain (AID 177); conditions: S. cerevisiae rad18 mutant growth inhibition, hits give high values
In short: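 Growth of the mutant yeast strain after compound exposure, normalised to vehicle-only cultures.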

[16] = at 5.0 µM (retest, dose inferred, filed as 0.5)
[17] = at 50.0 µM (retest, dose inferred, filed as 5.0)

Measured: growth inhibition

CCN(CC)CCC(=O)Nc1ccc2sc3ccccc3c(=O)c2n1
active: [1]; at 3.7 µM 70% | [1]; at 11.0 µM 92% | [1]; at 33.0 µM 95% | [1]; at 100.0 µM 94% | [3]; at 11.0 µM 89% | [3]; at 33.0 µM 94% | [3]; at 100.0 µM 94% | [5]; at 11.0 µM 85% | [5]; at 33.0 µM 93% | [5]; [17] 90% | [5]; at 100.0 µM 91%
inactive: [1]; at 1.2 µM 33% | [2]; at 1.2 µM -4% | [2]; at 3.7 µM -2% | [2]; at 11.0 µM 1% | [2]; at 33.0 µM 10% | [2]; at 100.0 µM 8% | [3]; at 1.2 µM 25% | [3]; at 3.7 µM 66% | [4]; at 1.2 µM -1% | [4]; at 3.7 µM -4% | [4]; at 11.0 µM 5% | [4]; at 33.0 µM 4% | [4]; at 100.0 µM 3% | [5]; at 1.2 µM 21% | [5]; at 3.7 µM 53% | [5]; [16] 6% | [5]; at 50.0 µM 70% | [6]; at 1.2 µM 1% | [6]; at 3.7 µM 3% | [6]; [16] 4% | [6]; at 11.0 µM 13% | [6]; at 33.0 µM 24% | [6]; [17] -1% | [6]; at 50.0 µM -14.1% | [6]; at 100.0 µM 20% | [7]; at 1.2 µM -1% | [7]; at 3.7 µM 5% | [7]; at 11.0 µM 25% | [7]; at 33.0 µM 34% | [7]; at 100.0 µM 25% | [8]; [16] -22% | [8]; [17] -2% | [8]; at 50.0 µM 31.8% | [9]; at 1.2 µM 0% | [9]; at 3.7 µM -13% | [9]; at 11.0 µM -5% | [9]; at 33.0 µM 6% | [9]; at 100.0 µM 8% | [10]; [16] 21% | [10]; [17] 11% | [10]; at 50.0 µM 21.4% | [11]; at 1.2 µM -3% | [11]; at 3.7 µM 4% | [11]; [16] -20% | [11]; at 11.0 µM -3% | [11]; at 33.0 µM -2% | [11]; [17] -2% | [11]; at 50.0 µM 14.3% | [11]; at 100.0 µM -5% | [12]; at 1.2 µM -2% | [12]; at 3.7 µM -8% | [12]; at 11.0 µM 1% | [12]; at 33.0 µM 12% | [12]; at 100.0 µM 7% | [13]; at 1.2 µM -25% | [13]; at 3.7 µM 3% | [13]; at 11.0 µM 15% | [13]; at 33.0 µM 39% | [13]; at 100.0 µM 26% | [14]; [16] -6% | [14]; [17] 1% | [14]; at 50.0 µM 25.8% | [15]; at 1.2 µM -5% | [15]; at 3.7 µM -4% | [15]; at 11.0 µM -1% | [15]; at 33.0 µM -1% | [15]; at 100.0 µM 9%

O=C1c2cccc3cccc(c23)C(=O)N1O
active: [1]; at 100.0 µM 84% | [2]; at 100.0 µM 86% | [3]; at 100.0 µM 89% | [4]; at 33.0 µM 81% | [4]; at 100.0 µM 95% | [5]; [17] 99% | [5]; at 50.0 µM 84.4% | [5]; at 100.0 µM 89% | [6]; [17] 98% | [6]; at 50.0 µM 87.3% | [6]; at 100.0 µM 94% | [7]; at 33.0 µM 92% | [7]; at 100.0 µM 97% | [8]; [16] 90% | [8]; [17] 98% | [8]; at 50.0 µM 90.3% | [9]; at 33.0 µM 92% | [9]; at 100.0 µM 99% | [10]; [16] 71% | [10]; [17] 98% | [11]; [16] 93% | [11]; at 11.0 µM 83% | [11]; at 33.0 µM 97% | [11]; [17] 98% | [11]; at 50.0 µM 83.3% | [11]; at 100.0 µM 98% | [13]; at 100.0 µM 91% | [14]; [17] 99% | [14]; at 50.0 µM 86.4% | [15]; at 100.0 µM 81%
inactive: [1]; at 1.2 µM -3% | [1]; at 3.7 µM 3% | [1]; at 11.0 µM 1% | [1]; at 33.0 µM 24% | [2]; at 1.2 µM 3% | [2]; at 3.7 µM -1% | [2]; at 11.0 µM 7% | [2]; at 33.0 µM 24% | [3]; at 1.2 µM -3% | [3]; at 3.7 µM -2% | [3]; at 11.0 µM -1% | [3]; at 33.0 µM 28% | [4]; at 1.2 µM -8% | [4]; at 3.7 µM 4% | [4]; at 11.0 µM 23% | [5]; at 1.2 µM 9% | [5]; at 3.7 µM 13% | [5]; [16] 13% | [5]; at 11.0 µM 13% | [5]; at 33.0 µM 54% | [6]; at 1.2 µM 5% | [6]; at 3.7 µM -5% | [6]; [16] 33% | [6]; at 11.0 µM 4% | [6]; at 33.0 µM 36% | [7]; at 1.2 µM 16% | [7]; at 3.7 µM 13% | [7]; at 11.0 µM 46% | [9]; at 1.2 µM 6% | [9]; at 3.7 µM 8% | [9]; at 11.0 µM 29% | [10]; at 50.0 µM 47.1% | [11]; at 1.2 µM 4% | [11]; at 3.7 µM 18% | [13]; at 1.2 µM 14% | [13]; at 3.7 µM 8% | [13]; at 11.0 µM 19% | [13]; at 33.0 µM 67% | [14]; [16] 23% | [15]; at 1.2 µM 6% | [15]; at 3.7 µM 3% | [15]; at 11.0 µM 13% | [15]; at 33.0 µM 41%
